Assay results taken from PubChem BioAssay (EPA / NIEHS).
Inconclusive results are not listed. The source made the active and inactive calls. Rule for the calls: active = hit-call score of the fitted dose curve at least 0.9, where 1 is the maximum; inconclusive = response in the unintended direction; inactive = score below 0.9.

experiment: CLD_ACTIN_48hr: CellzDirect (CLD) Gene Expression Assay for Baseline Control (Actin) at 48 hours (AID 2283702)
Method: CLD_48hr is a cell-based, multiplexed-readout assay that uses hepatocyte, a human liver primary cell, with measurements taken at 48 hours after chemical dosing in a 96-well plate.CLD_ACTIN_48hr is one of 16 assay component(s) measured or calculated from the CLD_48hr assay. It is designed to make measurements of mRNA induction, a form of inducible reporter, as detected with chemiluminescence signals by Quantitative Nuclease Protection Assay (qNPA) technology.Data from the assay component CLD_ACTIN_48hr was analyzed at the endpoint, CLD_ACTIN_48hr, in the positive analysis fitting direction relative to DMSO as the negative control and baseline of activity. Using a type of inducible reporter, gain-of-signal activity can be used to understand changes in the reporter gene as they relate to the gene ACTA1. Furthermore, this assay endpoint can be referred to as a secondary readout, because this assay has produced multiple assay endpoints where this one serves a background control function. To generalize the intended target to other relatable targets, this assay endpoint is annotated to the background measurement intended target family, where subfamily is baseline control.
Human hepatocyte cultures were treated daily for two consecutive days with fresh dosing solutions containing appropriate concentrations of the 320 ToxCast chemicals (chemical identities were blinded to CellzDirect and other ToxCast collaborators), vehicle control (0.2% DMSO), and positive control inducers as summarized in Table 1. Due to the large number of treatment groups and chemicals examined, the ToxCast chemicals were divided into two groups (spanning two independent cultures of hepatocytes from separate donor preparations (Hu778: ToxCast plates 1 and 2; Hu776: ToxCast plates 3 and 4). Each preparation of human hepatocyte cultures was treated with respective vehicle control, medium only control, set of six positive controls/reference chemicals for the five hepatic receptor pathways, and a subset of eight of the ToxCast chemicals (indoxacarb, pyrithiobac-sodium, norflurazon, cyhalofop-butyl, methomyl, thiram, acetochlor, and propiconazole). These replicate data, coupled with internal replicates designed within the blinded ToxCast chemical library, provided additional data to evaluate interindividual differences between hepatocyte preparations and their potential impact on chemical profiles.Cell morphology and integrity were evaluated using phase-contrast microscopy as an indicator of hepatocyte cell health (Tyson & Green, 1987). Cultures for each treatment group (i.e., media, vehicle [0.2% DMSO], positive control inducers [multiple concentrations], and the ToxCast chemicals [multiple concentrations]) were observed and cell morphology was assessed relative to vehicle control cultures at each harvest time point (0, 6, 24, or 48 h). […] Images were evaluated at the conclusion of the study to assess changes in cell integrity and account for the effects of chemical exposure on uncharacteristic changes in concentration-dependent gene expression profiles. The results from these determinations of apparent cytotoxicity were annotated (yes/no) alongside the corresponding qNPA data for reference.At the conclusion of each treatment period, hepatocyte cultures (96-well) were washed with 1 volume of HBSS, lysed by addition of 25 ul ArrayPlate lysis buffer (HTG, Tucson, AZ), and 70 ul/well of Denaturation Oil, denatured by incubation at 95C for 10 min, and frozen at approximately -70C until analysis by nuclease protection assay (qNPA) (Roberts et al., 2007). For qNPA analysis, cell lysates were thawed at 50C for approximately 30 min, qNPA probes were added, and samples were incubated at 95C for 10 min to begin the detection process by denaturing the target RNA, dissociating the duplexes and secondary structure hybridization. At the conclusion of the hybridization period, S1 nuclease reagent was added to each sample to digest all nonprotected nucleotides at 50C for 60-90 min. […]

For `Cc1ccc(-c2c(Cl)nc(C#N)n2S(=O)(=O)N(C)C)cc1`, which outcome is on record?
Its outcome is “inactive”.

Which outcome does the source give for `CCON=C(CC)C1=C(O)CC(c2c(C)cc(C)cc2C)CC1=O` (stereo not given) here?
Its outcome is “inactive”.

Which outcome does the source give for `Cc1c(F)c(F)c(COC(=O)C2C(/C=C(\Cl)C(F)(F)F)C2(C)C)c(F)c1F` (stereo not given) here?
Its outcome is “inactive”.

Which outcome does the source give for `CC1COC(Cn2cncn2)(c2ccc(Oc3ccc(Cl)cc3)cc2Cl)O1` (stereo not given) here?
The outcome was “inactive”.

For `CNC(=S)S`, which outcome is on record?
Its outcome is “inactive”.

With `CC(C)(C)c1ccc(CSc2cnn(C(C)(C)C)c(=O)c2Cl)cc1` as the compound, how does the outcome read?
Its outcome is “inactive”.

For `CO/C=C(/C(=O)OC)c1ccccc1Oc1cc(Oc2ccccc2C#N)ncn1`, which outcome is on record?
Its outcome is “inactive”.

Which outcome does the source give for `CCCCOC(=O)c1ccccc1C(=O)OCCCC` here?
Its outcome is “inactive”.

With `COc1nc(C)nc(NC(=O)NS(=O)(=O)c2ccccc2CCC(F)(F)F)n1` as the compound, how does the outcome read?
Its outcome is “inactive”.

For `COc1cnc(OC)n2nc(NS(=O)(=O)c3c(OCC(F)F)cccc3C(F)(F)F)nc12`, which outcome is on record?
The outcome was “inactive”.

Which outcome does the source give for `CCCCNC(=O)OCC#CI` here?
Its outcome is “inactive”.

For `Cc1cc(Cl)ccc1OCC(=O)O`, which outcome is on record?
The outcome was “inactive”.

For `N#CC(CCc1ccc(Cl)cc1)(Cn1cncn1)c1ccccc1` (stereo not given), which outcome is on record?
The outcome was “inactive”.

With `CN(C)C(=S)SSC(=S)N(C)C` as the compound, how does the outcome read?
Its outcome is “inactive”.

With `COP(N)(=O)SC` (stereo not given) as the compound, how does the outcome read?
Its outcome is “inactive”.

For `CCCCC(CC)COC(=O)c1ccccc1C(=O)OCC(CC)CCCC` (stereo not given), which outcome is on record?
The outcome was “inactive”.

Which outcome does the source give for `CC(C)C1(C)N=C(c2nc3ccccc3cc2C(=O)O)NC1=O` (stereo not given) here?
Its outcome is “inactive”.

Which outcome does the source give for `COc1nc(C)nc(NC(=O)NS(=O)(=O)c2ccccc2Cl)n1` here?
Its outcome is “inactive”.

Which outcome does the source give for `COC(=O)C(C)Oc1ccc(Oc2ccc(Cl)cc2Cl)cc1` (stereo not given) here?
Its outcome is “inactive”.

For `COC(=O)C=C(C)OP(=O)(OC)OC`, which outcome is on record?
Its outcome is “inactive”.

With `CS/C(C)=N/OC(=O)N(C)SN(C)C(=O)O/N=C(\C)SC` as the compound, how does the outcome read?
The outcome was “inactive”.

For `N#Cc1nn(-c2c(Cl)cc(C(F)(F)F)cc2Cl)c(N)c1S(=O)C(F)(F)F` (stereo not given), which outcome is on record?
Its outcome is “inactive”.

Which outcome does the source give for `OC(c1ccc(Cl)cc1)(c1cncnc1)c1ccccc1Cl` (stereo not given) here?
The outcome was “inactive”.

Which outcome does the source give for `CCOC(=O)CC(SP(=S)(OC)OC)C(=O)OCC` (stereo not given) here?
Its outcome is “inactive”.

For `CNC(=O)ON=CC(C)(C)SC`, which outcome is on record?
Its outcome is “inactive”.
